Measured values: PubChem BioAssay AID652126 (The Scripps Research Institute Molecular Screening Center, 2013)
Hit rate of the full screen: of about 370,000 compounds, about 3,700 (1%) were called active. The list comes from a sample in which actives are over-represented; it also holds similar structures and randomly drawn compounds. Unmarked numbers belong to inactive results.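 How the source made its calls: active means activation above the mean over all tested compounds plus 3 SD (cut at about 0.9% in these data); inactive means the rest.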

test system: Nuclear hormone receptor DAF-12 (Strongyloides stercoralis); test: S. stercoralis DAF-12 nuclear receptor activators, primary screen, cell-based, luminescence, HEK293, GRIP1 co-expression, lit1-tk-luc (AID 652126); conditions: HEK293 ssDAF-12/GRIP1 lit1-tk-luc reporter, at 6.8 µM, hits give high values, % of 3 µM dafachronic acid response;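 further: 0% = DMSO-only wells and 100% = 3 µM delta7-dafachronic acid wells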

Compound | activation
COc1cccc(NC(=O)c2cc(S(=O)(=O)N3CCc4ccccc43)cn2C)c1 | -1.71%
COc1cccc(C(=O)NNS(=O)(=O)c2ccc(F)cc2)c1 | -1.09%
Clc1ccc(Nc2ccc3ccccc3n2)cc1 | 2.58% (active)
Cc1ccc(C2=Nc3c(ccc4ccccc34)C(c3ccncc3)=NN2)cc1 | 1.33% (active)
COP(=O)(O)CNC(=O)OCc1ccccc1 | -0.73%
COC(=O)[C@H](C(C)C)N(CCc1cn(Cc2ccccc2)nn1)S(=O)(=O)c1ccc(F)cc1Br | -1.33%
CCCCCN1CCCCC(NC(=O)C(C)CCC)C1=O (stereo not given) | -1.23%
COc1ccc2c(c1)c(C(=O)N/N=C/c1cccs1)c(C)n2C | 1.69% (active)
Cc1ccc(/C=C/C(=O)O)cc1S(=O)(=O)N1CCC(Cc2ccccc2)CC1 | -1.4%
Cc1ccc(-c2nnc(SCC(=O)Nc3ccc(Oc4ccccc4)cc3)n2Cc2ccco2)cc1 | -1.75%
COc1cccc(NS(=O)(=O)c2ccc(-c3coc(C)n3)cc2)c1 | -0.73%
CC(CNC(=O)c1ccc(N)cc1)NC(=O)c1ccc(N)cc1 (stereo not given) | -1.71%
COC(=O)[C@]12C[C@H](CC(=O)N3CCOCC3)C(=O)N(Cc3ccc(Cl)cc3Cl)C1=C[C@H](C(C)C)O[C@@H]2C1CC1 | -0.42%
COC(=O)[C@@]12CCCCC3=C1N(CCC3)C(=O)[C@H]2CC(=O)NCc1cccc2ccccc12 | -0.9%
CC[C@@H](CCC(=O)N(c1ccccc1)c1ccccc1)C1CC1 | -1.64%
COc1cccc(-c2nc3cc(C)ccc3o2)c1 | 2.34% (active)
Cc1cc(Cl)ccc1NNC(=O)c1snnc1C | 2.01% (active)
CN(C)c1ccc(NC(=O)NC2CCCCN(Cc3ccc(Cl)cc3)C2=O)cc1 (stereo not given) | -1.57%
CC(C)C(C#CC1CC1)N(Cc1ccc2c(c1)OCO2)C(N)=NC(=O)/C=C/c1cccc(C(F)(F)F)c1 (stereo not given) | -1.84%
CCOC(=O)c1nnn(CC(=O)Nc2cccc(F)c2)c1C(=O)OCC | -1.33%

Compound | activation
C=CCN1C(C(=O)OC)CN(Cc2cn(Cc3ccccc3)nn2)CCS1(=O)=O (stereo not given) | -1.67%
O=[N+]([O-])c1ccc2oc(-c3cccc(O)c3)nc2c1 | 3.74% (active)
O=C(CSc1nnc(-c2cccc(Cl)c2)n1Cc1ccco1)Nc1ccc(OCc2ccccc2)cc1 | -1.14%
CCc1cc(C(c2ccccc2OC)N2CCOCC2)c(NC(=O)c2ccccc2)s1 (stereo not given) | -1.1%
COc1ccc(-n2c(SCC(=O)Nc3ccccc3-c3ccccc3)nnc2-c2cccnc2)cc1 | -1.34%
Cc1ccc(NC(=O)c2cc3ccccc3o2)cc1 | 2.98% (active)
COc1ccccc1C(=O)N/C(=C/c1ccc2c(c1)OCO2)C(=O)Nc1cccc(C(=O)O)c1 | -0.63%
Cc1nc2ccc(C(=O)N3CCSCC3)cc2s1 | -1.17%
COC(=O)[C@]12C[C@H](CC(=O)NCc3ccccc3)C(=O)N(CCc3ccc(OC)c(OC)c3)C1=C[C@H](C(C)(C)C)O[C@@H]2C | -1.28%
C[C@@H]1ON(C)[C@H]2C[C@H]3c4[nH]c5cccc(-c6ccc7c(c6)OCO7)c5c4CCN3C[C@@H]12 | -0.56%
CC(=O)C1(C(=O)Nc2nccs2)CC(c2ccccc2C(F)(F)F)=NO1 (stereo not given) | -1.38%
O=c1[nH]c(CCl)nc2cc(-c3ccc(Cl)cc3)sc12 | 1.53% (active)
CCOC(=O)c1c(NC(=S)Nc2ccccc2C)sc2c1CCC2 | 1.91% (active)
Cc1cc(N=Nc2ccc3ccccc3c2)ccc1O | 1.92% (active)
CCC1([N+](=O)[O-])COC(c2ccc(C(C)C)cc2)OC1 (stereo not given) | -0.23%
Cc1ccc2cc(/C=N/Nc3ccc(C(=O)O)cc3)c(Cl)nc2c1 | 0.95% (active)
CC(=O)Nc1ccc(S(=O)(=O)NC(C)C(=O)OCC(=O)NC2CCCC2)cc1 (stereo not given) | -0.65%
FC(F)(F)c1cccc(Cn2ccc3ccc(-c4ccc5ccn(Cc6ccccc6)c5c4)cc32)c1 | -1.17%
C/C=C/C(=O)OCc1csc(CC(=O)Nc2ccccc2C)n1 | -0.39%
Fc1ccc2nc(Nc3nc4c(s3)CCCC4)sc2c1 | 1.92% (active)

Compound | activation
Cc1ccc(CCNC(=O)c2ccc3nc4ccccc4c(=O)n3c2)cc1 | -1.47%
O=C(Nc1ccc2c(c1)CCC2)c1ccc(Br)s1 | 1.14% (active)
COc1ccccc1Cc1c(-c2ccc(F)cc2)nc2ccc(C)cn12 | 0.07%
CCOC(=O)C1CCN(C(=O)C(C)(C)NC(=O)Nc2ccccc2Cl)CC1 | -0.72%
O=C1C(=O)N(Cc2ccc(-c3ccsc3)cc2)c2ccc(OC(F)(F)F)cc21 | -0.76%
COc1ccnc(C(=O)N2CCC(Oc3cccnc3)CC2)c1 | -1.55%
Cc1ccc(S(=O)(=O)N2[C@@H](c3cccc(Cl)c3)C(C(=O)O)=CC[C@H]2c2ccc(Cl)c(Cl)c2)cc1 | -1.12%
COC(=O)C(NC(C)=O)(Nc1nc2c(s1)CCCC2)C(F)(F)F (stereo not given) | -0.86%
CS(=O)(=O)N(CC(=O)N/N=C/c1ccccn1)c1ccc(Oc2ccccc2)cc1 | -0.77%
CC(C)c1ccc(N(C(=O)c2ccco2)C(C(=O)NC2CCCC2)c2cccnc2)cc1 (stereo not given) | -0.62%
O=S1(=O)c2ccc(Br)cc2OC[C@H](Cc2ccccc2)N1Cc1cn(Cc2ccccc2)nn1 | -1%
C[C@@H]1COc2cccc(N3CCCC3)c2S(=O)(=O)N1C | -1.35%
Cc1ccc(-c2nc(C3CCCN(S(=O)(=O)c4ccc(Br)s4)C3)no2)cc1 (stereo not given) | -1.49%
O=C(NC1CCCC1)C1CSCCS(=O)(=O)N1Cc1ccccc1 (stereo not given) | -1.05%
COc1ccc(Cn2ccc3ccc(-c4ccc5ccn(Cc6ccccc6C)c5c4)cc32)cc1 | -0.43%
CCOC(=O)C(NC(=O)CC(C)C)(Nc1sc2c(c1C(N)=O)CCCC2)C(F)(F)F (stereo not given) | -0.54%
C=CCOC/C=C/C#CCN(CC=C)Cc1ccc(OC)cc1OC | -0.87%
COC(=O)[C@]12C[C@H](CC(=O)NCc3cccs3)C(=O)N(CCc3ccc(OC)c(OC)c3)C1=C[C@H](C(C)C)O[C@@H]2C1CC1 | -0.56%
CCOC(=O)N1CCN(C(=O)C[C@H]2C[C@@]3(C(=O)OC)C(=C[C@H](C(C)(C)C)O[C@@H]3C)N(Cc3ccc(Cl)cc3Cl)C2=O)CC1 | -1.86%
Cc1c(C(=O)Nc2ccccn2)oc2ccc(Br)cc12 | 1.84% (active)
